Results taken from PubChem BioAssay AID540280 (National Center for Advancing Translational Sciences (NCATS), 2011).
The list shows a part of the results. The source made the active and inactive calls. Calls follow the shape of the full dose curve.

Each molecule was assayed against DNA polymerase beta (Homo sapiens) (UniProt P06746) (assay: Inhibitors of DNA Polymerase Beta: Hit validation). Conditions: Pol beta primer extension/strand displacement, fluorescence kinetic.
Description: The base excision repair system in human cells is a target for therapeutic modulation of the response to irradiation treatment and DNA-damaging drugs. A key enzyme in this system is the bi-functional DNA polymerase known as DNA polymerase Beta (Pol Beta). The following is a homogeneous kinetic assay to study the primer extension and strand-displacement reaction catalyzed by pol beta.
A stepwise description of the 1536-well assay is shown in next Table. Three microliters of reagents (buffer in column 3 and 4 as negative control and 10 nM Pol beta in columns 1, 2, and 5-48) was dispensed into 1,536-well black solid-bottomed plate. Compounds (23 nL) were transferred via Kalypsys pin tool equipped with 1536-pin array (10 nL slotted pins, V&P Scientific, San Diego, CA). The plates were incubated for 15 min at room temperature, and 1 uL substrate (50 nM final concentration) were added to start the reaction and immediately read at 0 min read on Viewlux reader. The plate were further incubated for 10 min at room temperature, and then read on Viewlux again. Throughout the screen, reagent bottle and all liquid lines were chilled and made light-tight to minimize reagent degradation. All screening operations were performed on a fully integrated robotic system (Kalypsys, San Diego, CA) containing one RX-130 and two RX-90 anthropomorphic robotic arms (Staubli, Duncan, SC). Library plates were screened starting from the lowest and proceeding to the highest concentration, and a double-dipping step of the highest concentration was required to access higher concentrations of compounds. Vehicle-only plates, with DMSO being pin-transferred to the entire column 5-48 compound area, were inserted uniformly at the beginning and the end of each library in order to monitor for and record any shifts in the background, which can be affected by reagent dispensers or loss in enzyme activity overtime. Screening data were corrected, normalized, and concentration-effect relationships were derived by using publicly-available curve fitting algorithms developed in-house (http://ncgc.nih.gov/pub/openhts). A four parameter Hill equation was fitted to the concentration-response data by minimizing the residual error between the modeled and observed responses.
Potency is read from the fitted curve at half-maximal effect.

Potency, active:
O=C(Nc1ccc(S(=O)(=O)Nc2nccs2)cc1)c1cc(-c2ccncc2)nc2ccccc12 25.1 µM
Cc1c(CC(=O)N2CCN(C(=O)C3COc4ccccc4O3)CC2)c(=O)oc2c(O)c(O)ccc12 (configuration not stated) 2.24 µM
Cc1c(CCC(=O)O)c(=O)oc2c(C)c(OCc3ccccc3Cl)ccc12 12.6 µM
COc1ccc(Cc2nnc(NC(=O)Cc3cccs3)s2)cc1 6.31 µM
Cc1ccc2nc(-c3ccncc3)cc(C(=O)Nc3ccc(OC(F)F)cc3)c2c1 35.5 µM
Cc1ccc(C(=O)Oc2coc(CSc3nnc(NC(=O)c4cccs4)s3)cc2=O)cc1C 31.6 µM
COc1cc([C@H](Cc2ccccc2)NC(C)=O)oc(=O)c1 28.2 µM
